In the supplement of paper PMC10849652:
The full data set covers some 8,800 targets. This sample favours those with a hit. About 0.5% of all pairs of compound and target were hits. Values without a mark were called inactive.

Key:
Assay in all cases: log2 fold change, soluble protein after heating vs DMSO (PISA); higher = thermal stabilisation; K562 lysate, 10 uM; active = over 0.2 and 3.5 SD of the protein, either way, in both replicates (recomputed)
[1] = compound: CCCS(=O)(=O)Nc1ccc(F)c(C(=O)c2c[nH]c3ncc(-c4ccc(Cl)cc4)cc23)c1F [vemurafenib]
Summary of the method: (§1)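 K562 pellets were dounce-homogenised in PBS pH 7.4 with 1 mM MgCl2, and the crude extract at 1 mg/mL protein was treated with 10 μM compound for 30 min. Aliquots were heated for 3 min across 48°C-58°C, pooled, and brought to 0.5% NP-40 at 4°C; soluble protein was the supernatant after 21,000xg for 90 min. Soluble protein was quantified by TMTpro 16plex LC-MS/MS with channel sums equalised, and reported as log2 fold change in thermal stability against DMSO controls, with values from duplicates.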

[2] = compound: CCCS(=O)(=O)Nc1ccc(F)c(C(=O)c2c[nH]c3ncc(Cl)cc23)c1F
Summary of the method: as §1

[3] = compound: CCN(CCCOc1ccc2c(Nc3cc(CC(=O)Nc4cccc(F)c4)[nH]n3)ncnc2c1)CCOP(=O)(O)O [barasertib]
Summary of the method: as §1

[4] = compound: CC[C@@H]1C(=O)N(C)c2cnc(Nc3ccc(C(=O)NC4CCN(C)CC4)cc3OC)nc2N1C1CCCC1
Summary of the method: as §1

[5] = compound: CC[C@@H]1C(=O)N(C)c2cnc(Nc3ccc(C(=O)N[C@H]4CC[C@H](N5CCN(CC6CC6)CC5)CC4)cc3OC)nc2N1C(C)C [volasertib]
Summary of the method: as §1

[6] = compound: CCn1c(C(=O)N(C2CC2)C2CC2)cc2c3c(ncn3C)c(Nc3cc(C)n(C)n3)nc21
Summary of the method: as §1

[7] = compound: CCn1cc(-c2ccnc3[nH]c(-c4cccc(CN(C)C)c4)cc23)c(-c2ccc(NC(=O)N(C)C)cc2)n1
Summary of the method: as §1

[8] = compound: CN1CCC(CNc2ccc3ncc(-c4cccc(OC(F)(F)F)c4)n3n2)CC1
Summary of the method: as §1

[9] = compound: CN1CCN(CCOc2cc(OC3CCOCC3)c3c(Nc4c(Cl)ccc5c4OCO5)ncnc3c2)CC1 [saracatinib]
Summary of the method: as §1

[10] = compound: CN1CCN(c2nc(C3=C(c4c[nH]c5ccccc45)C(=O)NC3=O)c3ccccc3n2)CC1 [sotrastaurin]
Summary of the method: as §1

Chain of UniProt O75794 (O75794 whole entry, looked up): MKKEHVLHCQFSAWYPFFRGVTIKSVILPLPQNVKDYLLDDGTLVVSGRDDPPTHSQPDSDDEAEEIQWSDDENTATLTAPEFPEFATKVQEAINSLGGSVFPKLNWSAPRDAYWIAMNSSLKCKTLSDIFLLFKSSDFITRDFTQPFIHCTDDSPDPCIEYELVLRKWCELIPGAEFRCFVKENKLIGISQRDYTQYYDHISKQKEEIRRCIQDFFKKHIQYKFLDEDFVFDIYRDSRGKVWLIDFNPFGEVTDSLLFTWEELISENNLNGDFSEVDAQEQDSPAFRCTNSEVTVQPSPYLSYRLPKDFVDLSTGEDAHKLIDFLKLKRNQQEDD
Chain of UniProt Q96A33 (Q96A33 whole entry, looked up): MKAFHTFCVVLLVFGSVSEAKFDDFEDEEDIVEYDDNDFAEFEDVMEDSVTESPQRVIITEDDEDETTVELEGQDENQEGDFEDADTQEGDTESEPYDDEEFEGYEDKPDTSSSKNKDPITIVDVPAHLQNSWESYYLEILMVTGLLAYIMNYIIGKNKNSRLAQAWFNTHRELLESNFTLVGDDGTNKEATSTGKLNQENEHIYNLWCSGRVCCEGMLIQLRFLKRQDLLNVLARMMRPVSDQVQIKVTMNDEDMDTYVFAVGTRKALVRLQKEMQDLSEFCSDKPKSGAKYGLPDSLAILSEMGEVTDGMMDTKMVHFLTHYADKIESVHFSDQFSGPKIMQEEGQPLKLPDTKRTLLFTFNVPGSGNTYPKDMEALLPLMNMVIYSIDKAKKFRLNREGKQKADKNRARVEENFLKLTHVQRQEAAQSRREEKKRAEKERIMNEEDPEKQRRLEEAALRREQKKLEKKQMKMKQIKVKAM
Chain of UniProt Q00536 (Q00536 whole entry, looked up): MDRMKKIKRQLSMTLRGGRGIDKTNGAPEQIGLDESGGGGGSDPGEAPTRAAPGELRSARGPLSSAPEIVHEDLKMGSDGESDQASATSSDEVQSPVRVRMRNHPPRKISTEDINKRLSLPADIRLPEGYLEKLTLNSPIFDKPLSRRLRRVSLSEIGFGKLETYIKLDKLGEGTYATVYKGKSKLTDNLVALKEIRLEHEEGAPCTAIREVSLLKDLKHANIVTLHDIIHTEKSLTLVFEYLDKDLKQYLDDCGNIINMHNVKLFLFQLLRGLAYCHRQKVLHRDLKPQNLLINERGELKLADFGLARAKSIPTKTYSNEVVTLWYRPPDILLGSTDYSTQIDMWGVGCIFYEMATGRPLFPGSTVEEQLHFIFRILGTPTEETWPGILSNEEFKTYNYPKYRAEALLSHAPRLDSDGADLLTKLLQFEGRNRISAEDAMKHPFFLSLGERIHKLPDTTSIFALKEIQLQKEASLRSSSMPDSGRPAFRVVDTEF
Chain of UniProt Q8WYN0 (Q8WYN0 whole entry, looked up): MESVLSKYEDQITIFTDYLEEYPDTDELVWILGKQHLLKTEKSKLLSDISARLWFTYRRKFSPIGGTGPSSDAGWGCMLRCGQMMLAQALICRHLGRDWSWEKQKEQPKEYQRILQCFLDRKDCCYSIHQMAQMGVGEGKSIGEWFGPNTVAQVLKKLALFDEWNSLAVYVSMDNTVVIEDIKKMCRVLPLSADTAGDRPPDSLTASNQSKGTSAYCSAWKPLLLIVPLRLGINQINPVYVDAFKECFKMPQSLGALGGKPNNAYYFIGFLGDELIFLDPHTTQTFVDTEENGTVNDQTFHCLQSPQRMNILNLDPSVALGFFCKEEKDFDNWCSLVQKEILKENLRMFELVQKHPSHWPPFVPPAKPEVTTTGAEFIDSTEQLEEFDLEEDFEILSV
Chain of UniProt O95067 (O95067 whole entry, looked up): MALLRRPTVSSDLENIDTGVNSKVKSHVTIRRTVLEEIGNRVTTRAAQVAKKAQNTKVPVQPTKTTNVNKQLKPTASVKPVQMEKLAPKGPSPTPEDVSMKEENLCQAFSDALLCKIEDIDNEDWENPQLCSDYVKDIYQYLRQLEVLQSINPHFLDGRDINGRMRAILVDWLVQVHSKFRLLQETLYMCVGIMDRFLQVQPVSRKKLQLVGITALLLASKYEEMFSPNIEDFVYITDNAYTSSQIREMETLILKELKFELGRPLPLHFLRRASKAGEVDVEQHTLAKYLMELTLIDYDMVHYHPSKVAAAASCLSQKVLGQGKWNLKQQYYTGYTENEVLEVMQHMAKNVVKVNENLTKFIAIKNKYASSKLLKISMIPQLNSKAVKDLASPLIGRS
Chain of UniProt Q8N4J0 (Q8N4J0 whole entry, looked up): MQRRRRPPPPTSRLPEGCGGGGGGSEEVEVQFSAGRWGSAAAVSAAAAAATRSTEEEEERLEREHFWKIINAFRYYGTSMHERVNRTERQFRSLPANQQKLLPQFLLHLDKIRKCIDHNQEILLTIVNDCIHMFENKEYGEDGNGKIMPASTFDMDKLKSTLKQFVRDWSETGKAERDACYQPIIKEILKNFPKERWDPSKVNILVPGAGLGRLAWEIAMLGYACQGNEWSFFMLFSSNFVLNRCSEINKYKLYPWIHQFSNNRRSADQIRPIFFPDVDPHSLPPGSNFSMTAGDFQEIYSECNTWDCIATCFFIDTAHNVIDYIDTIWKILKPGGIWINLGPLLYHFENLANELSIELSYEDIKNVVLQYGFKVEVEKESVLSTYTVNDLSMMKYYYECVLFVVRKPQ
Chain of UniProt Q5T9A4 (Q5T9A4 whole entry, looked up): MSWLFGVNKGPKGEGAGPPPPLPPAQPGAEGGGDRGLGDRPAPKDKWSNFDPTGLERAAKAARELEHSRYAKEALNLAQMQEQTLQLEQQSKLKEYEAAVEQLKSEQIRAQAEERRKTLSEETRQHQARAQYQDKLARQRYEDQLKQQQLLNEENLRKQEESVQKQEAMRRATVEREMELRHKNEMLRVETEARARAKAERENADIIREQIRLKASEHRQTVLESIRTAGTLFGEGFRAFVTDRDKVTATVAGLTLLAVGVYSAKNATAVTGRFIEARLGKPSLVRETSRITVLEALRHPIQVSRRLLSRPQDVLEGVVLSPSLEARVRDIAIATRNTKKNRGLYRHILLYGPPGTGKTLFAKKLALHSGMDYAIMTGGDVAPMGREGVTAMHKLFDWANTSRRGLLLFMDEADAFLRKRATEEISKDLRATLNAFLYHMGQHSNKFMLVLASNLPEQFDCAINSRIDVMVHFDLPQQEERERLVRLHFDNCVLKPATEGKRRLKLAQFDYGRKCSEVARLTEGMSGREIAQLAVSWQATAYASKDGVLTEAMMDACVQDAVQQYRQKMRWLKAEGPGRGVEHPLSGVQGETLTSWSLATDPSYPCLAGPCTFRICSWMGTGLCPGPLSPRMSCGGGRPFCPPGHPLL
Chain of UniProt Q9Y487 (Q9Y487 whole entry, looked up): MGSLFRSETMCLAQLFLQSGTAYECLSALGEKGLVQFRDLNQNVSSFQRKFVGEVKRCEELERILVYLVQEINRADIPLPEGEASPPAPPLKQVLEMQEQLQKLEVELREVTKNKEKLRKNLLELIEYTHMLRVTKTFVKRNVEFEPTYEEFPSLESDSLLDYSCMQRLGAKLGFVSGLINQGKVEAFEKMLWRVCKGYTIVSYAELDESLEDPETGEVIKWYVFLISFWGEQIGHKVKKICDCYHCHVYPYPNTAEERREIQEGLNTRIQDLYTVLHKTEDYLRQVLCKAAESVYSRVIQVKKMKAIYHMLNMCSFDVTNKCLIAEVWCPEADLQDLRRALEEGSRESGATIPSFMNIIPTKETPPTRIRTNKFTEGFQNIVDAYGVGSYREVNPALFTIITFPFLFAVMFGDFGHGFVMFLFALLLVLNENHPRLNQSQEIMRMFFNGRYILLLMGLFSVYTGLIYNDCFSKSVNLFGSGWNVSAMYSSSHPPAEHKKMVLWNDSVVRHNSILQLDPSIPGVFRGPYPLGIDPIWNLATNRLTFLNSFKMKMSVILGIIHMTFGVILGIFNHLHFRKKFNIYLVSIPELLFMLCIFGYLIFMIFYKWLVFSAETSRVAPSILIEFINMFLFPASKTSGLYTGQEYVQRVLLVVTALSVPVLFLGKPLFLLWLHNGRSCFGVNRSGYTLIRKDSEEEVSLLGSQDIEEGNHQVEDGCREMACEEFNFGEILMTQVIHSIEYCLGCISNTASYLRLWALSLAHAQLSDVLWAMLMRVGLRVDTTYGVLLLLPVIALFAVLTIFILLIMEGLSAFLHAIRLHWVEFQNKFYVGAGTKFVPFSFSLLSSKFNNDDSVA
Chain of UniProt P21953 (P21953 whole entry, looked up): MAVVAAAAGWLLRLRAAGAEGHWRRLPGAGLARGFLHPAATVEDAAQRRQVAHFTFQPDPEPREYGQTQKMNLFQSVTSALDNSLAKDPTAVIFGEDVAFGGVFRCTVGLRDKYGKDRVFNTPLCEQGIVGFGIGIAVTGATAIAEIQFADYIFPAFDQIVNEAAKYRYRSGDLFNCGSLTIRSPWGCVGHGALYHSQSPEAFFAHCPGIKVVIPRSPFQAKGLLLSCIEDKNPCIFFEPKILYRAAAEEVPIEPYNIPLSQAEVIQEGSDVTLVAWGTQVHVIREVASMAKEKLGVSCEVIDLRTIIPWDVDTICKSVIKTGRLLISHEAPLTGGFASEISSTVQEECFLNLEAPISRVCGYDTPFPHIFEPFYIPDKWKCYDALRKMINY
Chain of UniProt P40227 (P40227 whole entry, looked up): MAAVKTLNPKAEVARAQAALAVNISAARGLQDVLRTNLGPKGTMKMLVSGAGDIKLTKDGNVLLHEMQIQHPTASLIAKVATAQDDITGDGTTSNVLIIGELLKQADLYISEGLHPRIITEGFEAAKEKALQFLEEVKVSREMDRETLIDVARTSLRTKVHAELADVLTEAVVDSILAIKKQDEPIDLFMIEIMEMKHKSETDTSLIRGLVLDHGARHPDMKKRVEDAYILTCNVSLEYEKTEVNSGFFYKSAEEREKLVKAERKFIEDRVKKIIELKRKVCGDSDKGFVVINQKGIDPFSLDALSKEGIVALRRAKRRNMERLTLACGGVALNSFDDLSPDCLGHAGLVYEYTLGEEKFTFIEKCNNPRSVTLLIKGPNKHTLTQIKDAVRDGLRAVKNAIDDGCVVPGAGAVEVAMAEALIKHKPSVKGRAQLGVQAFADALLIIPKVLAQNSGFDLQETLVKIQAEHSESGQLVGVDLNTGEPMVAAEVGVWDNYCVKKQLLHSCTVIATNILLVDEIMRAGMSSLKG

| Target | log2 fold change [1] | log2 fold change [2] | log2 fold change [3] | log2 fold change [4] | log2 fold change [5] | log2 fold change [6] | log2 fold change [7] | log2 fold change [8] | log2 fold change [9] | log2 fold change [10] |
| --- | --- | --- | --- | --- | --- | --- | --- | --- | --- | --- |
| CCDC47 (UniProt Q96A33) | 0.011 | 0.032 | 0.002 | 0.024 | 0.014 | 0.018 | -0.02 | -0.09 | -0.003 | 0.007 |
| ATP6V0A2 (UniProt Q9Y487) | -0.035 | 0.013 | 0.037 | 0.071 | 0.005 | 0.017 | -0.117 | 0.14 | -0.007 | 0.029 |
| CCT6A (UniProt P40227) | -0.026 | -0.005 | -0.03 | -0.006 | 0.024 | 0.011 | -0.024 | -0.002 | -0.004 | -0.001 |
| CDK16 isoform 2 (UniProt Q00536) | 0.03 | 0.075 | 0.007 | -0.006 | -0.175 | -0.03 | -0.027 | 0.083 | 0.03 | 0.236 |
| C18orf25 isoform 2 (UniProt Q96B23) | -0.01 | 0.027 | -0.034 | 0.067 | -0.021 | -0.047 | -0.234 | 0.037 | -0.037 |  |
| ATG4B (UniProt Q9Y4P1) | 0.036 | 0.04 | 0.047 | 0.012 | -0.05 | 0.008 | 0.148 | -0.105 | 0.043 | 0.039 |
| CDK2 (UniProt P24941) | -0.012 | 0.012 | -0.01 | -0.059 | -0.025 | 0.008 | -0.055 | 0.167 | -0.017 | 0.09 |
| ATAD3B (UniProt Q5T9A4) | -0.022 | 0.016 | -0.007 | -0.004 | -0.019 | 0.014 | 0.383 (active) | -0.205 | -0.018 | -0.013 |
| CDK9 isoform 2 (UniProt P50750) | -0.117 | -0.064 | -0.025 | 0.009 | 0.002 | 0.175 | -0.203 | 0.079 | 0.005 | 0.34 (active) |
| BET1 (UniProt O15155) | 0.107 | -0.012 | 0.028 | -0.019 | 0.032 | -0.021 | 0.044 | -0.009 | 0.031 | -0.033 |
| CCDC51 (UniProt Q96ER9) | 0.001 | -0.008 | 0.027 | -0.005 | 0.002 | -0.009 | 0.262 (active) | -0.422 (active) | -0.034 | -0.072 |
| BCL2L12 (UniProt Q9HB09) | -0.032 | 0.08 | 0.166 | 0.013 | -0.06 | 0.087 | 0.018 | 0.116 | 0.057 | -0.007 |
| ATG4A (UniProt Q8WYN0) | -0.045 | 0.033 | 0.012 | -0.047 | -0.015 | 0.008 | 0.027 | -0.045 | 0.034 | -0.043 |
| CDC123 (UniProt O75794) | -0.052 | 0.014 | 0.04 | -0.12 | -0.05 | 0.032 | 0.018 | -0.021 | 0.012 | 0.013 |
| BCKDHB (UniProt P21953) | 0.068 | 0.032 | 0.065 | -0.102 | -0.079 | -0.064 | 0.022 | -0.02 | -0.012 | 0.129 |
| BRD4 (UniProt O60885) | 0.049 | 0.016 | -0.007 | 0.538 (active) | 0.217 (active) | -0.008 | -0.007 | 0.037 | -0.025 | -0.012 |
| CCNB2 (UniProt O95067) | 0.04 | -0.008 | 0.06 | 0.037 | -0.072 | -0.059 | -0.085 | 0.011 | 0.038 | 0.078 |
| CCNC (UniProt P24863) | 0.22 | 0.046 | -0.026 | -0.017 | -0.079 | 0.029 | -0.211 | 0.135 | -0.001 | -0.062 |
| CALM2 (UniProt P0DP24) | 0.028 | 0.011 | 0.564 (active) | 0.038 | 0.024 | -0.079 | -0.22 | 0.237 | 0.029 | 0 |
| CHCHD7 isoform 4 (UniProt Q9BUK0) | 0.026 | 0.06 | -0.026 | 0.073 | -0.064 | 0.021 | -0.71 (active) | 0.155 | -0.021 | 0.077 |
| ATP2B4 (UniProt P23634) | 0.002 | -0.002 | 0.026 | -0.027 | -0.004 | -0.019 | -0.185 | 0.145 | 0.024 | 0.009 |
| CDK1 (UniProt P06493) | 0.012 | -0.017 | -0.029 | -0.041 | -0.037 | -0.006 | -0.056 | -0.049 | 0.016 | -0.002 |
| CCNB1 (UniProt P14635) | 0.032 | -0.021 | 0.019 | 0.03 | -0.043 | -0.031 | -0.023 | -0.012 | 0.002 | -0.038 |
| CDK13 (UniProt Q14004) | -0.124 | -0.031 | -0.061 | 0.002 | -0.123 | 0.106 | -0.09 | 0.04 | 0.074 | -0.036 |
| CARNMT1 (UniProt Q8N4J0) | 0.04 | 0.008 | -0.012 | -0.013 | -0.005 | -0.044 | -0.422 (active) | 0.063 | 0.04 | 0.017 |
| CDC45 isoform 3 (UniProt O75419) | 0.009 | 0.042 | -0.015 | -0.05 | -0.017 | -0.05 | -0.096 | -0.04 | 0.007 | 0.027 |
| CCNH (UniProt P51946) | -0.025 | 0.001 | -0.035 | 0.036 | 0.003 | -0.034 | 0.054 | -0.062 | -0.036 | 0.033 |
| CHCHD1 (UniProt Q96BP2) | 0.157 | -0.025 | -0.002 | 0.028 | -0.001 | -0.075 | 1.08 (active) | -0.338 | 0.032 | 0.16 |
| CASP3 (UniProt P42574) | 0.002 | 0.015 | -0.024 | 0.034 | 0.013 | -0.011 | 0.279 (active) | -0.049 | -0.036 | -0.013 |
